# Data: PubChem BioAssay (Tox21)
# Records with an inconclusive call do not appear. A call without a number means that no potency is given here. The source made the active and inactive calls. Calls follow the shape of the dose curve; as a rule, active = well fitted curve in the direction sought with a large enough effect in the repeat runs; inconclusive = weak or mixed curves; inactive = no such curve, though single readings can be large; an effect the other way counts as inactive or inconclusive.
# Tests used:
# [1] = A CellTox Green Cytotoxicity Assay to monitor cytotoxicity in HEK293 cells - 32 hour (AID 1224881); also: nearly all actives have a fitted effect of over 40% in size; also: potency is read from the fitted curve at half-maximal effect
# Summary of the method: (§1)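 Fluorescence intensity, read at 0, 8, 16, 24, 32 and 40 h of compound treatment, reflected dye binding to DNA of dead HEK293 cells; compounds (23 nL, DMSO) were added 5 h after plating cells with reagent.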
# [2] = A CellTox Green Cytotoxicity Assay to monitor cytotoxicity in HepG2 cells - 0 hour (AID 1224882); also: nearly all actives have a fitted effect of over 35% in size
# Summary of the method: (§2)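 Using 1536-well format, dye-containing HepG2 suspension was seeded, allowed 5 h at 37 C/5% CO2, dosed by pintool with compounds, positive and negative controls, and imaged for fluorescence across 40 h.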
# [3] = A CellTox Green Cytotoxicity Assay to monitor cytotoxicity in HEK293 cells - 8 hour (AID 1224884); also: nearly all actives have a fitted effect of over 35% in size; also: potency is read from the fitted curve at half-maximal effect
# Summary of the method: as §1
# [4] = qHTS RealTime-Glo MT Cell Viability Assay in HepG2 cells - 16 hour (AID 1224885); also: nearly all actives have a fitted effect of over 50% in size; also: potency is read from the fitted curve at half-maximal effect
# Summary of the method: (§3)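 HepG2 cells were seeded at 600 cells/well together with NanoLuc luciferase and a cell-permeant prosubstrate, preincubated 5 h at 37 C/5% CO2, then pin-dosed with compounds in DMSO. Nonlytic luminescence from viable cells was read at each time point.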
# [5] = qHTS RealTime-Glo MT Cell Viability Assay in HEK293 cells - 24 hour (AID 1224886); also: nearly all actives have a fitted effect of over 50% in size; also: potency is read from the fitted curve at half-maximal effect
# Summary of the method: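 HEK293 cells were seeded at 600 cells/well together with NanoLuc luciferase and cell-permeant prosubstrate, preincubated 5 h at 37 C/5% CO2, then given compound in DMSO by pintool. Luminescence from viable-cell prosubstrate reduction was read repeatedly over 40 h.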
# [6] = A CellTox Green Cytotoxicity Assay to monitor cytotoxicity in HEK293 cells - 16 hour (AID 1224888); also: nearly all actives have a fitted effect of over 35% in size; also: potency is read from the fitted curve at half-maximal effect
# Summary of the method: as §1
# [7] = qHTS RealTime-Glo MT Cell Viability Assay in HepG2 cells - 0 hour (AID 1224889); also: nearly all actives have a fitted effect of over 50% in size; also: potency is read from the fitted curve at half-maximal effect
# Summary of the method: as §3
# [8] = A CellTox Green Cytotoxicity Assay to monitor cytotoxicity in HepG2 cells - 8 hour (AID 1224890); also: nearly all actives have a fitted effect of over 45% in size; also: potency is read from the fitted curve at half-maximal effect
# Summary of the method: as §2
# [9] = qHTS RealTime-Glo MT Cell Viability Assay in HEK293 cells - 8 hour (AID 1224887); also: nearly all actives have a fitted effect of over 50% in size; also: potency is read from the fitted curve at half-maximal effect
# Summary of the method: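 Viable HEK293 cells reduce a cell-permeant prosubstrate; the product diffuses out and is consumed by NanoLuc in the medium to give light. Compounds went in after a 5 h incubation and plates were read over the treatment course.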
# [10] = A CellTox Green Cytotoxicity Assay to monitor cytotoxicity in HepG2 cells - 32 hour (AID 1224883); also: nearly all actives have a fitted effect of over 50% in size; also: potency is read from the fitted curve at half-maximal effect
# Summary of the method: as §2
SMILES,Potency [1],Potency [2],Potency [3],Potency [4],Potency [5],Potency [6],Potency [7],Potency [8],Potency [9],Potency [10]
O=C(O)CCCCCCNC1c2ccccc2CCc2ccccc21,inactive,inactive,inactive,inactive,inactive,inactive,inactive,inactive,–,–
Nc1ccccc1-c1ccccc1,–,inactive,inactive,inactive,inactive,inactive,inactive,inactive,inactive,–
Oc1cc(Cl)cc(Cl)c1,49.5 µM (active),–,inactive,inactive,–,–,inactive,inactive,–,–
c1csc(-c2ccc(-c3cccs3)s2)c1,–,inactive,inactive,inactive,inactive,–,inactive,inactive,inactive,inactive
CC(=O)[O-].CC(=O)[O-].CC(=O)[O-].[Cr+3],inactive,–,inactive,–,inactive,–,inactive,inactive,inactive,inactive
CCc1cccc(C)c1N(C(=O)CCl)[C@@H](C)COC,–,inactive,–,–,inactive,–,inactive,–,inactive,43.6 µM (active)
CNC(C)(C)Cc1ccccc1,inactive,–,inactive,–,inactive,inactive,inactive,inactive,–,inactive
CC(=O)[O][Pb]([c]1ccccc1)([c]1ccccc1)[c]1ccccc1,3.09 µM (active),–,11 µM (active),1.55 µM (active),0.436 µM (active),–,–,3.89 µM (active),3.47 µM (active),–
C[C@]12CC[C@H]3[C@@H](CCC4=CC(=O)CC[C@@H]43)[C@@H]1CC[C@@H]2OC(=O)CCc1ccco1,–,inactive,inactive,inactive,inactive,–,inactive,inactive,inactive,inactive
c1ccc(Nc2ccc(Nc3ccccc3)cc2)cc1,–,inactive,–,inactive,21.8 µM (active),–,inactive,inactive,15.4 µM (active),inactive
O=[N+]([O-])C(Br)Br,–,inactive,inactive,–,55 µM (active),–,inactive,inactive,–,–
Cc1c([N+](=O)[O-])cc2c(c1[N+](=O)[O-])C(C)(C)CC2(C)C,–,inactive,–,inactive,inactive,–,inactive,inactive,inactive,inactive
O.O.O.O.O.O.O=S(=O)([O-])[O-].[Ni+2],inactive,–,inactive,–,inactive,inactive,–,inactive,inactive,inactive
O=C(NC(=O)c1c(F)cccc1F)Nc1ccc(Oc2ccc(C(F)(F)F)cc2Cl)cc1F,inactive,–,inactive,–,24.5 µM (active),inactive,inactive,inactive,–,inactive
FC(F)C(F)(F)OCC(Cn1cncn1)c1ccc(Cl)cc1Cl (centres undefined),–,inactive,inactive,–,21.7 µM (active),–,inactive,–,–,48.7 µM (active)
O=S1(=O)OCC2C(CO1)C1(Cl)C(Cl)=C(Cl)C2(Cl)C1(Cl)Cl (centres undefined),–,inactive,inactive,–,19.5 µM (active),inactive,inactive,inactive,–,–
Oc1ccc2[nH]cc(CCCCN3CC=C(c4ccccc4)CC3)c2c1,–,inactive,inactive,inactive,19 µM (active),inactive,inactive,inactive,8.49 µM (active),23.9 µM (active)
C=CCOC(=O)c1ccccc1N,–,inactive,inactive,inactive,inactive,inactive,inactive,inactive,–,inactive
COc1ccc2c3c1O[C@H]1[C@H](O)CC[C@H]4[C@@H](C2)N(C)CC[C@@]341,–,inactive,inactive,inactive,inactive,inactive,inactive,inactive,inactive,inactive
Cc1cccc(Cc2cnc[nH]2)c1C,inactive,–,inactive,inactive,inactive,inactive,inactive,–,inactive,–
C1=CCC=C1,inactive,–,inactive,–,–,inactive,inactive,inactive,inactive,inactive

SMILES,Potency [1],Potency [2],Potency [3],Potency [4],Potency [5],Potency [6],Potency [7],Potency [8],Potency [9],Potency [10]
[O]=[Cr][O][Cr]=[O],inactive,–,inactive,inactive,inactive,inactive,inactive,inactive,–,–
CCN1CCC2(CC1)COc1cc3c(cc12)N(C(=O)c1ccc(-c2ccc(-c4nnc(C)o4)cc2C)cc1)CC3,–,inactive,50.7 µM (active),45.2 µM (active),12.7 µM (active),–,20.2 µM (active),50.7 µM (active),20.2 µM (active),–
Nc1c(Cl)c(Cl)c(Cl)c(Cl)c1Cl,inactive,–,inactive,–,inactive,–,inactive,–,inactive,–
O=C(Nc1ccc(F)cc1F)c1cccnc1Oc1cccc(C(F)(F)F)c1,–,inactive,–,inactive,inactive,inactive,inactive,inactive,inactive,–
CN1C(=O)[C@@H](NC(=O)c2cc3ccccc3[nH]2)N=C(c2ccccc2)c2ccccc21,inactive,–,inactive,–,inactive,inactive,inactive,inactive,inactive,inactive
Fc1ccc(C(OCCN2CCN(CCCc3ccccc3)CC2)c2ccc(F)cc2)cc1,23.9 µM (active),–,21.3 µM (active),23.9 µM (active),9.52 µM (active),21.3 µM (active),inactive,23.9 µM (active),–,–
O=C(NC(=O)c1ccccc1Cl)Nc1ccc(OC(F)(F)F)cc1,inactive,–,inactive,–,–,inactive,inactive,inactive,inactive,–
Oc1ccc([C@H]2CNCc3c2ccc(O)c3O)cc1O,–,–,26.8 µM (active),–,inactive,26.8 µM (active),inactive,26.8 µM (active),–,–
C[C@@H]1CC2=CC(=O)CC[C@@H]2[C@H]2CC[C@@]3(C)[C@@H](CC[C@]3(C)O)[C@@H]21,inactive,–,inactive,–,–,inactive,inactive,inactive,–,inactive
ClC1(Cl)C2(Cl)C3(Cl)C4(Cl)C(Cl)(Cl)C5(Cl)C3(Cl)C1(Cl)C5(Cl)C24Cl (centres undefined),inactive,–,inactive,inactive,inactive,inactive,inactive,inactive,inactive,–
S=C=NCCc1ccccc1,49.1 µM (active),–,inactive,inactive,49.1 µM (active),–,inactive,inactive,–,–
CCO/N=C(\CC)C1=C(O)CC(c2c(C)cc(C)cc2C)CC1=O (centres undefined),inactive,–,inactive,inactive,–,–,–,–,–,–
Cc1cc(C2CC2)nc(Nc2ccccc2)n1,inactive,–,inactive,–,24.5 µM (active),–,inactive,–,21.9 µM (active),–
O=c1[nH]c(Cl)c(Cl)cc1Cl,inactive,–,inactive,inactive,inactive,inactive,inactive,inactive,inactive,–
CCCC[N+]1(C)CCCC1 (tested in a mixture with another compound),inactive,–,inactive,–,inactive,inactive,inactive,inactive,–,–
CC1=C2C[C@H]3[C@@H](CC=C4C[C@@H](O)CC[C@@]43C)[C@@H]2CC[C@]12O[C@@H]1C[C@H](C)CN[C@H]1[C@H]2C,–,–,inactive,inactive,16.9 µM (active),–,–,inactive,–,26.8 µM (active)
O=[N+]([O-])c1ccc(Cl)c(Cl)c1Cl,–,inactive,inactive,inactive,inactive,–,inactive,inactive,–,–
CC(=O)C(Cl)C(=O)N(C)C (centres undefined),–,inactive,inactive,inactive,inactive,inactive,inactive,inactive,inactive,inactive
CN(C)c1ccc(N)cc1,–,inactive,inactive,–,42.6 µM (active),inactive,inactive,inactive,24 µM (active),inactive
[Cl][Hg][c]1ccccc1,2.19 µM (active),–,inactive,2.75 µM (active),1.23 µM (active),inactive,–,3.09 µM (active),–,–
